Out of some 340,000 compounds screened, about 3,300 (0.97%) were called active. Many of the other results were omitted from the sample, so actives are more common in it than they were. Values without a mark were called inactive.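 How the source made its calls: active means inhibition above the mean over all tested compounds plus 3 SD (cut at about 30% in these data); inactive means the rest.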
Each compound was assayed against Platelet-activating factor acetylhydrolase 2, cytoplasmic (Homo sapiens) (UniProt Q99487) (assay: PAFAH2 enzyme inhibitors, primary screen, biochemical, fluorescence polarization, human (AID 492956;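 further: inhibitors block probe labeling of enzyme so polarization drops; 0% = enzyme with DMSO and 100% = wells lacking PAFAH2 protein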)). Conditions: recombinant PAFAH2, FP-rhodamine activity probe, at 3.39 µM, stronger effect = higher value.

SMILES | inhibition
Cn1c(NN)nc2sc3c(c2c1=O)CCC3 | 4.91%
O=C1/C(=C/c2cccs2)CCC1C1CCCC1 (stereo unspecified) | 5.54%
C=C1c2cccc(OC)c2O[C@H](C(=O)OCC)[C@@H]1CCCCCC | 2.29%
CC(CO)NCC12CC3CC(CC(C3)C1)C2 (stereo unspecified) | -2.32%
COc1ccc(S(=O)(=O)N2CCOCC2)cc1NC(=O)CSc1cc(C)ccc1C | 2.32%
O=C(Nc1nnc(SCc2c(Cl)cccc2Cl)s1)c1cccc([N+](=O)[O-])c1 | 57.2% (active)
O=C(Nc1ccc(N2CCOCC2)cc1)c1ccc(-c2ccccc2[N+](=O)[O-])o1 | -11.3%
CC1CCCCC1NC(=O)CCS(=O)(=O)c1ccc2c(c1)NC(=O)CO2 (stereo unspecified) | 26.2%
O=S(=O)(O)c1cc2onnc2c2ccccc12 | 18.2%
CCCc1cc(=O)n2[nH]c(C)c(-c3ccc(Cl)cc3)c2n1 | 4.35%
O=C(COC(=O)c1ncc(Cl)c(Cl)c1Cl)NCc1cccs1 | -5.72%
CC(=O)Cn1cnc2c(cnn2-c2ccccc2)c1=O | -0.98%
Cc1ccc2oc(=O)ccc2c1 | 1.28%
O=C(Nc1ccc(S(=O)(=O)N2CCCCC2)cc1)C1CC(=O)N(c2ccc(F)cc2)C1 (stereo unspecified) | -0.7%
Clc1ccc(-c2nc3ccccn3c2CN2CCSCC2)cc1 | 3.86%
N#Cc1nc(COc2ccc(Cl)cc2)oc1N1CCCC1 | -5.85%
O=C(CSc1nnc(COc2ccc(Cl)cc2)n1Cc1ccco1)N1CCNC1=O | 6.03%
CC1CC(C)CN(c2ccc(S(=O)(=O)N3CCOCC3)cc2)C1 (stereo unspecified) | 13.7%
O=C(c1ccc(=O)[nH]c1)N(Cc1ccco1)C1(C(=O)NC2CCCCC2)CCCCC1 | -0.52%
CC(=O)Nc1ccc(S(=O)(=O)NCC2CCC(C(=O)NCCc3ccccc3)CC2)cc1 (stereo unspecified) | 6.72%
CC(C)CNC(=O)COC(=O)/C=C/c1ccccc1[N+](=O)[O-] | 72.8% (active)
COCCNC(=O)/C(C#N)=C/c1nc(N(C)C)n(-c2ccc(F)cc2)c1Cl | 1.81%
COc1cccc2oc(CCc3ccccc3)cc(=O)c12 | 6.23%

SMILES | inhibition
Cc1ccc(C)c(C(=O)COC(=O)Cn2[nH]c(=O)c3ccccc3c2=O)c1 | -1.71%
COCCCn1c(Cc2csc(Nc3cccc(Cl)c3)n2)nnc1SCC(=O)OC1CCCCC1 | 0.44%
O=C(Nc1nc(-c2ccco2)c(-c2ccco2)s1)c1ccco1 | 22.9%
COC(=O)c1onc(-c2c(OC)cc(OC)cc2OC)c1C(=O)OC | -0.23%
Cc1ccc(NC(=O)C2CC2)cc1S(=O)(=O)N1CCOCC1 | -3.1%
O=C(NCCC(=O)N1O[C@@H]2C=C[C@H]1C2)OCC1c2ccccc2-c2ccccc21 | 2.94%
O=C(CNC(=O)c1ccc(Cl)cc1Cl)NCC(=O)Nc1ccccc1N1CCOCC1 | 7.59%
O=C(Nc1nnc(SCc2c(Cl)cccc2Cl)s1)C1CCCO1 (stereo unspecified) | 35.8% (active)
COc1ccc(C(=O)NCC(=O)N/N=C/c2ccc([N+](=O)[O-])o2)cc1OC | 0.4%
CCOC(=O)c1ccccc1OC(=O)Oc1ccccc1C(=O)OCC | 2.01%
O=C(Nc1cccc2c1CCCC2)C1CCN(C(=O)NC2CCCCC2)CC1 | -4.67%
CC(=O)c1c(C)[nH]c(C(=O)OCC(=O)Nc2cc(S(=O)(=O)N3CCCCC3)ccc2C)c1C | 7.66%
S=c1nc2ccccc2c2nc(-c3cccnc3)[nH]n12 | 6.52%
C/C=C/C(=O)OCC(=O)Nc1ccc(F)cc1Cl | 26%
CC(NC(=O)COC(=O)c1ccc(Cl)cc1O)c1ccc(F)cc1 (stereo unspecified) | 11%
N=C1C(c2nc3ccccc3s2)=C(O)CN1NC(=O)c1ccc([N+](=O)[O-])cc1 | 8.9%
Cc1oc2cc([N+](=O)[O-])c(O)c([N+](=O)[O-])c2c1C(=O)c1ccc(Br)cc1 | 8.04%
CCc1cc(CNC(=O)CC2C(=O)NCCN2Cc2ccccc2C(F)(F)F)on1 (stereo unspecified) | -1.63%
CCCOc1ccc(NC(=O)CC2C(=O)N(C)C(=S)N2Cc2ccc3c(c2)OCO3)cc1 (stereo unspecified) | -2.75%
FC(F)(F)c1nc(-c2ccccc2)ncc1-c1nnnn1-c1ccccc1 | 10.3%
COCCCn1c(SCC(=O)Nc2oc(C)c3c(C)n[nH]c(=O)c23)nc2sc3c(c2c1=O)CCC3 | -2.08%
COc1cccc(/C=C/C(=O)OCC(=O)N2CCN(c3ccccc3)CC2)c1 | 1.44%
C(#CCN1CCOCC1)CCCN1CCOCC1 | 6.41%

SMILES | inhibition
COc1ccc(CNC(=O)COC(=O)c2sccc2C)cc1OC | 5.02%
CCCCNS(=O)(=O)c1ccc2nc(SCC(=O)Nc3cc(C)cc(C)c3)[nH]c2c1 | -16.9%
Cc1cc(=O)oc2c(C)c(OC(C)C(=O)NC3CCN(Cc4ccccc4)CC3)ccc12 (stereo unspecified) | 1.42%
Cc1ccc(-n2nc(N)c3c(=O)oc(N(C)C)nc32)cc1 | 55.9% (active)
CC(C)(C)c1ccc(/C=C2\Oc3c(ccc(O)c3CN3CCN(CCO)CC3)C2=O)cc1 | 82% (active)
Cc1onc(C(=O)NCc2ccc(F)cc2)c1[N+](=O)[O-] | -3.19%
Cc1ccc(Cc2nnc(SCC(=O)Nc3ccccc3C)[nH]c2=O)cc1 | 6.57%
Cc1cc(C(=O)NNC(=O)CCC2CCCCC2)c(C)o1 | 4.96%
O=CN1CCN(C(=O)c2ccc(Br)o2)CC1 | 0.55%
N#Cc1ccc(N2Cc3ccccc3/C2=N/C(=O)Nc2ccc(Cl)cc2)cc1 | -0.92%
CCOc1ccc(C(=O)Nc2cccc(SC)c2)cc1 | -11.9%
COc1cc(/C=C/C(=O)OCC(=O)Nc2cccc(Oc3ccccc3)c2)ccc1O | 64.5% (active)
COc1ccccc1/C=C/C(=O)OCC(=O)NC1CCCCCC1 | 93.2% (active)
C=CCNC(=O)/C=C/c1ccc(C(C)C)cc1 | 10%
C/C=N/NC(=O)CCCC(=O)N/N=C/C | -3.09%
Cc1ccc(S/C(=N\S(=O)(=O)c2ccc(Cl)cc2)c2ccccc2)cc1 | 5.84%
CCCCNC(=O)N(O)C1N(/N=C/c2ccc(N(C)C)cc2)C(=S)SC1(C)C (stereo unspecified) | 39% (active)
O=C(NNC(=O)c1cc(S(=O)(=O)N2CCCCC2)ccc1Cl)c1ccccc1O | 8.97%
CCOC(=O)c1c(C)[nH]c2c1-c1ccccc1C(=O)C2=O | 53.9% (active)
C=CCN(C(=O)c1cc(C)cc(C)c1)C1(C(=O)Nc2ccccc2)CCN(C(C)C)CC1 | -2.17%
O=C(COC(=O)c1cccs1)NCc1cccs1 | 44.2% (active)
Cc1c(C)c2c(OCC(=O)NCCCO)cc3c(c2oc1=O)CCC(C)(C)O3 | 72.5% (active)
CCCN(CC(=O)Nc1ccccc1C)C(=O)c1ccc2[nH]c3c(c2c1)CC(C)CC3 (stereo unspecified) | 8.67%

SMILES | inhibition
Cc1cc(C)cc(C(=O)NC(=S)Nc2ccc3[nH]c(=O)[nH]c3c2)c1 | -14%
C=C1c2c(Cl)ccc(O)c2C(O)=C2C(=O)[C@]3(O)C(O)=C(C(N)=O)C(=O)[C@@H](N(C)C)[C@@H]3[C@@H](O)C12 (stereo partly specified) | 42% (active)
CCn1c(/C=N/NC(=O)c2ccc(OC)cc2)nc2ccccc21 | 41.7% (active)
O=C(OCc1nc2ccccc2[nH]1)C1CCCCC1 | 59.9% (active)
Cc1ccc(Nc2c(F)c(F)c(F)c(F)c2C(=O)O)c(C)c1 | 4.36%
CC(=O)c1c(C)[nH]c(C(=O)OCC(=O)Nc2c(C)cccc2C)c1C | 4.64%
CC(C)C1N=C2c3ccccc3N=C(SCC(=O)c3ccc(O)c(O)c3)N2C1=O (stereo unspecified) | 43.8% (active)
O=C(NCCNc1ccc([N+](=O)[O-])cc1)c1cccc2c(Br)cccc12 | 2.72%
COc1cc(C(C)=O)ccc1OC(=O)CN1C(=O)c2ccccc2C1=O | 1.95%
Cc1cc(=O)oc2c3c(cc(OCC(=O)NCc4ccccn4)c12)OC(C)(C)CC3 | 14.1%
O=[N+]([O-])c1ccc(C=Nc2ccc(Cl)cc2Cl)s1 | 63.8% (active)
C=CCn1cnc2scc(-c3ccccc3)c2c1=O | -1.85%
COc1ccc(S(=O)(=O)NCC(=O)NCc2cc(=O)n(C)c(=O)n2C)cc1F | -4.5%
COc1nc(N=C(N)N)nc2c(C)cccc12 | 6.78%
Cc1cnc(NC(=O)C2CCCC2)s1 | 1.44%
O=C(COC(=O)/C=C/c1cccc(Cl)c1)NCCc1ccccc1 | 20.5%
CCCCCn1c(=O)[nH]c2cc(C(=O)NCCCN3CCCCC3C)ccc2c1=O (stereo unspecified) | -5.12%
Cc1ccc2c(c1)C1CN(C)CCC1N2C(=O)c1ccccc1NS(=O)(=O)c1ccc(F)cc1C (stereo unspecified) | 41.1% (active)
Cc1c(CN2CCC(CO)(CCOc3ccccc3)CC2)[nH]c2ccc(Cl)cc12 | -1.75%
O=C(Nc1nnc(SCc2ccccc2Cl)s1)c1cccc([N+](=O)[O-])c1 | 32.2% (active)
Cc1cc(C(=O)N/N=C/c2ccc(O)c([N+](=O)[O-])c2)c(C)n1-c1ccc(F)cc1 | 15.3%
Cc1ccc(CNC(=O)COC(=O)C2CCC2)cc1 | 3.66%

Source: PubChem BioAssay AID492956 (The Scripps Research Institute Molecular Screening Center, 2010)
